Assay results as given in PubChem BioAssay AID624115 (Johns Hopkins Ion Channel Center, 2012).
In all, about 4,000 compounds went through this assay and about 350 (8.8%) were called active.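 The calls were made as follows: active = calcium fluorescence ratio at least three times the spread of buffer wells, meaning a non-specific response in parental cells; inactive = the rest.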 A selection follows.

Assay: nonspecific Ca2+ signal without MrgX1 expression – cell-based, Fluo-4 calcium flux, duplicate, agonist mode, counter-screen for MrgX1 agonist project, primary screen (AID 624115)
Details: parental HEK293, Fluo-4 calcium fluorescence (FDSS), at 10 µM; hits give high values
With `Cc1occc1C(=O)Nc1nnc(-c2ccncc2)s1` the fluorescence ratio F(max-min)/F0 was “inactive”.
For `O=C(CN1CCN(c2ccc(Cl)cc2)CC1)N1CCCC1`, the fluorescence ratio F(max-min)/F0 was “inactive”.
With `CCC(C)c1ccccc1N1CC(C(=O)N2CCN(S(=O)(=O)c3ccc(F)cc3)CC2)CC1=O` (configuration not stated) the fluorescence ratio F(max-min)/F0 was “inactive”.
In the case of `Cc1ccnc(-n2sc3ccccc3c2=O)n1`, the fluorescence ratio F(max-min)/F0 is reported as “inactive”.
For `CCCCOC(=O)CNc1nnc(SCC(=O)OCC)[nH]c1=O`, the fluorescence ratio F(max-min)/F0 was “inactive”.
For `Cc1ccc(C(C(=O)NC2CCCCC2)N(C(=O)c2csnn2)C2CC2)o1` (configuration not stated), the fluorescence ratio F(max-min)/F0 was “inactive”.
In the case of `CC(C)CC(=O)NC(=S)NNC(=O)c1cccc([N+](=O)[O-])c1`, the fluorescence ratio F(max-min)/F0 is reported as 53 (active).
With `COC(=O)Cc1cc(=O)n(-c2nc3ccccc3s2)[nH]1` the fluorescence ratio F(max-min)/F0 was “inactive”.
In the case of `O=c1c2cc(Br)ccc2nc(-c2cccc(Cl)c2)n1O`, the fluorescence ratio F(max-min)/F0 is reported as 90.3 (active).
With `O=C(Nc1ccccc1N1CCCCC1)c1ccc2nccnc2c1` the fluorescence ratio F(max-min)/F0 was “inactive”.
For `Cc1c(C)c2c(OCC(=O)N[C@@H](C(=O)O)c3ccccc3)cc3c(c2oc1=O)CCC(C)(C)O3`, the fluorescence ratio F(max-min)/F0 was “inactive”.
For `O=C(COC(=O)c1ccc(NS(=O)(=O)c2cccs2)cc1O)Nc1ccc(F)cc1`, the fluorescence ratio F(max-min)/F0 was “inactive”.
In the case of `CN1/C(=C\C=C2\N=C(c3ccc(F)cc3)OC2=O)C(C)(C)c2ccccc21`, the fluorescence ratio F(max-min)/F0 is reported as “inactive”.
For `CCCCC(=O)NNC(=S)NC(=O)C(c1ccccc1)c1ccccc1`, the fluorescence ratio F(max-min)/F0 was “inactive”.
For `COc1ccc(C(=O)NNC(=S)NC(=O)c2ccccc2)cc1`, the fluorescence ratio F(max-min)/F0 was 130 (active).
For `CCCCCCCCCCOC(=O)Cn1c(COc2cccc(OC)c2)[n+](C)c2ccccc21`, the fluorescence ratio F(max-min)/F0 was “inactive”.
For `O=C(Cc1nc2ccccc2[nH]c1=O)c1ccc(Cl)cc1`, the fluorescence ratio F(max-min)/F0 was “inactive”.
In the case of `O=C(O)CSC(NC(=O)c1cccnc1)(C(F)(F)F)C(F)(F)F`, the fluorescence ratio F(max-min)/F0 is reported as “inactive”.
With `COc1ccc(C(=O)NC2CCCc3c2cnn3-c2cccc(C)c2C)c(OC)n1` (configuration not stated) the fluorescence ratio F(max-min)/F0 was “inactive”.
For `Cc1cc(Nc2cc(N3CCN(C)CC3)nc(Sc3ccc(NC(=O)C4CC4)cc3)n2)n[nH]1`, the fluorescence ratio F(max-min)/F0 was “inactive”.
With `COCc1nnc(NC(=O)c2ccc3c(c2)OCO3)s1` the fluorescence ratio F(max-min)/F0 was “inactive”.
For `CCN(CC)CC(=O)Nc1nn(-c2ccccc2)nc1C(N)=O`, the fluorescence ratio F(max-min)/F0 was “inactive”.
With `COc1ccc(-c2cc(C(F)(F)F)nc(S(C)(=O)=O)n2)cc1OC` the fluorescence ratio F(max-min)/F0 was “inactive”.
In the case of `O=C(c1cccs1)C1C(c2ccc(Br)cc2)NC(=S)NC1(O)C(F)(F)F` (configuration not stated), the fluorescence ratio F(max-min)/F0 is reported as “inactive”.
In the case of `Cc1cc(Br)ccc1NC(=O)c1cnc(N2CCN(c3ccccn3)CC2)c2ccccc12`, the fluorescence ratio F(max-min)/F0 is reported as “inactive”.
For `NC(=O)c1c(Nc2nc3c(F)cccc3s2)sc2c1CCCC2`, the fluorescence ratio F(max-min)/F0 was “inactive”.
In the case of `S=C(NCc1ccc(Cl)cc1)NC12CC3CC(CC(C3)C1)C2`, the fluorescence ratio F(max-min)/F0 is reported as “inactive”.
With `Cc1ccc2nc(Nc3ccccc3)cc(C)c2c1` the fluorescence ratio F(max-min)/F0 was “inactive”.
With `CCCc1cc(=S)n2c([nH]c3ccccc32)c1C#N` the fluorescence ratio F(max-min)/F0 was 71.7 (active).
In the case of `O=C(C1CCN(S(=O)(=O)c2cnc[nH]2)CC1)N1CCN(Cc2ccc3c(c2)OCO3)CC1`, the fluorescence ratio F(max-min)/F0 is reported as “inactive”.
In the case of `Cc1cccc(NC(=O)C(C)N2C(=O)C3C4CC(C(Br)C4Br)C3C2=O)c1` (configuration not stated), the fluorescence ratio F(max-min)/F0 is reported as 94.8 (active).
In the case of `Fc1ccc2[nH]c3c(N4CCSCC4)ncnc3c2c1`, the fluorescence ratio F(max-min)/F0 is reported as 51.9 (active).
